# According to PubChem BioAssay:
# “And” between values parts separate entries of the source, which are not always exact repeats. Equal entries are not always repeated. The source made the active and inactive calls.
# How the values were obtained:
# [1] = tested on: PRMT1 (protein arginine N-methyltransferase 1); assay: PRMT1 binders on small-molecule microarrays, primary screen, biochemical, small-molecule microarray, 635 nm fluorescence (AID 1088); conditions: small-molecule microarray binding, higher = more signal;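 further: binding of Prmt1 protein to compounds spotted on small-molecule microarray slides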
# [2] = yeast growth modulation, basal conditions, primary screen, YJM789 clinical isolate, OD600, 24 h (AID 1089);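 further: growth of clinical yeast isolate S. cerevisiae YJM 789 seeded 1000 cells per well; test concentration not given here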; conditions: S. cerevisiae YJM789 growth, higher = more signal, called active from +8 up or from −8 down
# [3] = fission yeast growth modulation, primary screen, strain 972, OD600, 24 h, no modulator (AID 1090);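 further: basal condition with compound alone and no growth modifier present; test concentration not given here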; conditions: S. pombe 972 growth, higher = more signal, called active from +8 up or from −8 down
# [4] = S. cerevisiae growth modulation with rapamycin, primary screen, strain BY4716, OD600, 96 h (AID 1091); conditions: higher = more signal, called active from +8 up or from −8 down; further: test concentration not given here
# [5] = biological target: Torsin-1A-interacting protein 2 (Homo sapiens) (UniProt Q8NFQ8); assay: LULL1 binders on small-molecule microarray, primary screen, cell lysate, human LULL1 lysate, 635/667 nm fluorescence (AID 1092); conditions: hLULL1 lysate binding, 635 nm fluorescence, higher = more signal;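 further: probe is lysate of COS7 cells overexpressing human LULL1; score merges per-feature 667 nm fluorescence with signal-to-noise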
# Sequence of Torsin-1A-interacting protein 2 (Homo sapiens) (Q8NFQ8 whole entry, looked up): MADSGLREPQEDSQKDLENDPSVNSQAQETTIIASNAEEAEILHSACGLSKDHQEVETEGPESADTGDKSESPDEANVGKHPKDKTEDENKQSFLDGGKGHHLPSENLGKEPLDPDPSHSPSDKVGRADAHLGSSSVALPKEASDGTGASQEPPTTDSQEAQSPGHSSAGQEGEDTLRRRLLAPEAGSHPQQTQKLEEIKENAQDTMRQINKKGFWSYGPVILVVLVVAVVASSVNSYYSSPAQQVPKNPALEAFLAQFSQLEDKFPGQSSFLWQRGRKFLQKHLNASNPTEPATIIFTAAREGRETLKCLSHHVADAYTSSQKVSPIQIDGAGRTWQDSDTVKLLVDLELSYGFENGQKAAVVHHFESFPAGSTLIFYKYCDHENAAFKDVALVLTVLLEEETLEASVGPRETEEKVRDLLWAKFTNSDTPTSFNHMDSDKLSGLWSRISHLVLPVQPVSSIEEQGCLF
# [6] = E. coli growth modulation, two-sided OD650, primary screen, E. coli filamentation project, strain DRC41, 24 h (AID 1093); conditions: OD650, 24 h, higher = more signal, called active from +8 up or from −8 down;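 further: MC1000 strain lacking acrAB efflux and sulA so SOS filamentation is blocked; test concentration not given here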
# [7] = small-molecule microarray binders of probe aLefty2, primary screen, biochemical, biotinylated probe, 635/667 nm fluorescence (AID 1094); conditions: higher = more signal;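 further: score merges spot fluorescence near 667 nm with spot signal-to-noise ratio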
# [8] = tested on: Noggin (protein binding on small-molecule microarray); assay: Noggin binders on small-molecule microarray, primary screen, biochemical, 635/667 nm fluorescence (AID 1095); conditions: 635 nm fluorescence, higher = more signal;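 further: score merges 667 nm feature fluorescence with signal to noise over triplicate slides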
# [9] = biological target: Neurogenic locus notch homolog protein 3 (Homo sapiens) (UniProt Q9UM47); assay: NOTCH3 binders on small-molecule microarray, primary screen, biochemical, 635/667 nm fluorescence (AID 1096); conditions: NOTCH3 binding, 635 nm fluorescence, higher = more signal
# Sequence of Neurogenic locus notch homolog protein 3 (Homo sapiens) (Q9UM47 whole entry, looked up): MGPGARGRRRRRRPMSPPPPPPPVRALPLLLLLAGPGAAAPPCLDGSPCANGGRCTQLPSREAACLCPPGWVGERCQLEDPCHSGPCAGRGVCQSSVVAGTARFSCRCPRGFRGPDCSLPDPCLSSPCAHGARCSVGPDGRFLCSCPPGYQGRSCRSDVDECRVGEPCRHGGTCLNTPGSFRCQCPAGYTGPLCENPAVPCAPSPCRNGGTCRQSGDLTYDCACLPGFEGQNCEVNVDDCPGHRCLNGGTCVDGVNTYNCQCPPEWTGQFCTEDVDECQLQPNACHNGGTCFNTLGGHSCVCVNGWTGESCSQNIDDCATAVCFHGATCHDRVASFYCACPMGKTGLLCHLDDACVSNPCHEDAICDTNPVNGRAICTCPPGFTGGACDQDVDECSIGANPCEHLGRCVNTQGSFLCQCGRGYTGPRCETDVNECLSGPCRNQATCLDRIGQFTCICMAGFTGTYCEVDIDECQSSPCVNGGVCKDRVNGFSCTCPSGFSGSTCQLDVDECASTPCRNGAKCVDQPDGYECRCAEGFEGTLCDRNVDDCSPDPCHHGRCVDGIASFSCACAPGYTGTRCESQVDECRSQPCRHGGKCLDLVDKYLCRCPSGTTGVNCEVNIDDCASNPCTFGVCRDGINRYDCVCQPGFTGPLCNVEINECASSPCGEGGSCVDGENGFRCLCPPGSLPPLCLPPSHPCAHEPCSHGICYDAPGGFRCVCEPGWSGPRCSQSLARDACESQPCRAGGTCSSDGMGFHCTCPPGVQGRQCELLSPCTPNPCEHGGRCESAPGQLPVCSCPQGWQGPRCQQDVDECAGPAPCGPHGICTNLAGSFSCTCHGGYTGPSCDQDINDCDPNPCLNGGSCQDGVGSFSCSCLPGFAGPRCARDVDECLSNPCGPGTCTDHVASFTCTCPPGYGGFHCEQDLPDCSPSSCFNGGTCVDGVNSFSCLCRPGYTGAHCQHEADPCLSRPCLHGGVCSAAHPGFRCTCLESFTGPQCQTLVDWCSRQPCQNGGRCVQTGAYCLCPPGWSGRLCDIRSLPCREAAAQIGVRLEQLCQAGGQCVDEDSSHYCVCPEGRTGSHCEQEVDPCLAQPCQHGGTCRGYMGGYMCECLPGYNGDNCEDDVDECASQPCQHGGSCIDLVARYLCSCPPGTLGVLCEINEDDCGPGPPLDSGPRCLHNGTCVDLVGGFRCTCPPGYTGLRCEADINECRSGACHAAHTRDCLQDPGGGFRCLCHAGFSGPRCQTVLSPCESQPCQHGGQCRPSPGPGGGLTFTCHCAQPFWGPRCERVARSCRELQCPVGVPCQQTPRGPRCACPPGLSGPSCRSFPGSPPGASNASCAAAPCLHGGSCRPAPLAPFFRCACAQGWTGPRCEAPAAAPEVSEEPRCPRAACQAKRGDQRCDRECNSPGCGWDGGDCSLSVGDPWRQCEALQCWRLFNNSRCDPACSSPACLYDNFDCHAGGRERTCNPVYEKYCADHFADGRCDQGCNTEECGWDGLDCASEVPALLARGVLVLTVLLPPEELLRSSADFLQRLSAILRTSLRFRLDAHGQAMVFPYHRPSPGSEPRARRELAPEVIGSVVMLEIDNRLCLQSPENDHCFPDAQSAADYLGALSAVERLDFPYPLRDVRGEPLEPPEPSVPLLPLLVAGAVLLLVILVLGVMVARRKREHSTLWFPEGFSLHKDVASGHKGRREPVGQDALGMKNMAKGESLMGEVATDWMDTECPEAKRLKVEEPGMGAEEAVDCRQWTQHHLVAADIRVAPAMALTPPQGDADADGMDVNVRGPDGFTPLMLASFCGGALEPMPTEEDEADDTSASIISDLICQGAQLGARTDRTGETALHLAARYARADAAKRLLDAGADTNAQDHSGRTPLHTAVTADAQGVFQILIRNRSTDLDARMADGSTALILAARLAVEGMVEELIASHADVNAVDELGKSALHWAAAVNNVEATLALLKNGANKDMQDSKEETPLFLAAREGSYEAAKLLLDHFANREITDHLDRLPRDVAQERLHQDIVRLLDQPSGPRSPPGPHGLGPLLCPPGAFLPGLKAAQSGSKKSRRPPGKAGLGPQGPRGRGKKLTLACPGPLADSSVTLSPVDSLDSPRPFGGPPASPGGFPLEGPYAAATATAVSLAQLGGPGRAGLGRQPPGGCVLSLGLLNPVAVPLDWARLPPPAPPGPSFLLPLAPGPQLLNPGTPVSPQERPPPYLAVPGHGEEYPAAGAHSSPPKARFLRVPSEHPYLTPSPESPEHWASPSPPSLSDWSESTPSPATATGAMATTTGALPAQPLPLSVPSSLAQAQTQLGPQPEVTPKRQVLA
# [10] = small-molecule microarray binders of probe aEGFR, primary screen, biochemical, biotinylated probe, 635/667 nm fluorescence (AID 1097); conditions: higher = more signal;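 further: probe is a biotinylated anti-EGFR antibody binding compounds printed on slides; score combines fluorescence near 667 nm and signal to noise of each spot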
# [11] = tested on: Plasmodium falciparum Sir2 (PF13_0152, Sir2A); assay: pfSir2 binders on small-molecule microarrays, primary screen, biochemical, small-molecule microarray, 635 nm fluorescence (AID 1098); conditions: small-molecule microarray binding, fluorescence 635 nm; higher = more signal;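 further: score merges spot fluorescence intensity with its signal-to-noise ratio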
# [12] = small-molecule microarray binders of probe aDKK1, primary screen, biochemical, biotinylated probe, 635/667 nm fluorescence (AID 1099); conditions: higher = more signal;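 further: score merges 667nm spot fluorescence with signal to noise across triplicate slides; reference of the scale not given here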
# [13] = small-molecule microarray binders of probe aCHRDL2, primary screen, biochemical, biotinylated probe, 635/667 nm fluorescence (AID 1100); conditions: higher = more signal
# [14] = splicing luciferase reporter signal modulators, primary screen, spliceosome inhibition project, cell-based, HEK293, splice +/- reporter (AID 1101); conditions: luminescence, 24 h, higher = more signal, called active from +8 up or from −8 down;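 further: HEK293 cells carrying a splicing-competent luciferase reporter gene; test concentration not given here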
# [15] = biological target: Fibroblast growth factor 10 (Homo sapiens) (UniProt O15520); assay: FGF10 binders on small-molecule microarrays, primary screen, biochemical, small-molecule microarray, 635 nm fluorescence (AID 1102); conditions: FGF10 binding, fluorescence 635 nm, higher = more signal
# Sequence of Fibroblast growth factor 10 (Homo sapiens) (O15520 whole entry, looked up): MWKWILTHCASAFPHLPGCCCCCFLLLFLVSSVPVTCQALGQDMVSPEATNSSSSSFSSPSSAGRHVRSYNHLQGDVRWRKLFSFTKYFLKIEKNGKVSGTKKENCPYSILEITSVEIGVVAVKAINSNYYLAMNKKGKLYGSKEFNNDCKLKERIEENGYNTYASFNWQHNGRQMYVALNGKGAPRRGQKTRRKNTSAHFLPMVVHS
# [16] = tested on: glycogen synthase kinase-3 (GSK3A per assay name; protocol says GSK3B); assay: GSK3 binders on small-molecule microarrays, primary screen, biochemical, small-molecule microarray, 635 nm fluorescence, GSK3A (AID 1103); conditions: small-molecule microarray binding, fluorescence 635 nm; higher = more signal; further: the record names both GSK3A and GSK3B
# [17] = biological target: Epidermal growth factor receptor (Homo sapiens) (UniProt P00533); assay: EGFR binders on small-molecule microarrays, primary screen, biochemical, small-molecule microarray, 635 nm fluorescence (AID 1104); conditions: EGFR binding, higher = more signal;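 further: score merges 667 nm emission intensity with spot signal to noise over triplicate slides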
# Sequence of Epidermal growth factor receptor (Homo sapiens) (P00533 whole entry, looked up): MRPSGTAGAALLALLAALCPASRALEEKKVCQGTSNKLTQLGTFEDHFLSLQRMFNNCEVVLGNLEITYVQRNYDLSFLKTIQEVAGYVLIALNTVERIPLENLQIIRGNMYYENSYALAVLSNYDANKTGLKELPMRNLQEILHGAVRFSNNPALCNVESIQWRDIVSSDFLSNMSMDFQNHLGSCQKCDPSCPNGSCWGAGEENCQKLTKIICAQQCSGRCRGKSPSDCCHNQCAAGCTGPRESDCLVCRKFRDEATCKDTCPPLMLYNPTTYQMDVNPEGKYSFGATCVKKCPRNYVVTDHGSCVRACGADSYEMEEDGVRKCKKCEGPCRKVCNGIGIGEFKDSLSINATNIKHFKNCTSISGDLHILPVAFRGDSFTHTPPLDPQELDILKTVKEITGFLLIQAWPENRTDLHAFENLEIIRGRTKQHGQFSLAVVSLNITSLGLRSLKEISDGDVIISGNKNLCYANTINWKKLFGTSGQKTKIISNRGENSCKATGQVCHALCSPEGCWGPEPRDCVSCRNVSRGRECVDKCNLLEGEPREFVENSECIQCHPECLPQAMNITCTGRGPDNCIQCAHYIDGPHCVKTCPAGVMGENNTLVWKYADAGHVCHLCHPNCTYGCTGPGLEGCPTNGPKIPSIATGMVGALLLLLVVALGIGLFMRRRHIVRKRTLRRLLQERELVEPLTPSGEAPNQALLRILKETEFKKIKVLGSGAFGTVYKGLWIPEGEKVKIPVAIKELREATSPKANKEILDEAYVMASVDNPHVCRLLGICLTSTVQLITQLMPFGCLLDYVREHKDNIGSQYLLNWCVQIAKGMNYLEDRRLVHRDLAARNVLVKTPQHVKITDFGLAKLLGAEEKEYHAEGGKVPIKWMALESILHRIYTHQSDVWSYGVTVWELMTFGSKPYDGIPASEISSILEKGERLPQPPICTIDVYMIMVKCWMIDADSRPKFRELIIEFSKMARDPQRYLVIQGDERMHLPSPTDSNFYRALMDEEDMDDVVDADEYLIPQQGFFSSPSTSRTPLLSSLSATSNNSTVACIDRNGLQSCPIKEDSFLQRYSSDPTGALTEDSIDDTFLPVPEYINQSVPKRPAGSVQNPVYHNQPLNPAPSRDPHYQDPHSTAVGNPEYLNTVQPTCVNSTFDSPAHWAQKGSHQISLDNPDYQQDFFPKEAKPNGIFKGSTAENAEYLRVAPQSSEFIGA
# [18] = biological target: Follistatin-related protein 3 (Homo sapiens) (UniProt O95633); assay: FSTL3 binders on small-molecule microarrays, primary screen, biochemical, small-molecule microarray, 635 nm fluorescence (AID 1105); conditions: FSTL3 binding, higher = more signal;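 further: score merges emission near 667 nm and signal to noise per printed spot across three slides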
# Sequence of Follistatin-related protein 3 (Homo sapiens) (O95633 whole entry, looked up): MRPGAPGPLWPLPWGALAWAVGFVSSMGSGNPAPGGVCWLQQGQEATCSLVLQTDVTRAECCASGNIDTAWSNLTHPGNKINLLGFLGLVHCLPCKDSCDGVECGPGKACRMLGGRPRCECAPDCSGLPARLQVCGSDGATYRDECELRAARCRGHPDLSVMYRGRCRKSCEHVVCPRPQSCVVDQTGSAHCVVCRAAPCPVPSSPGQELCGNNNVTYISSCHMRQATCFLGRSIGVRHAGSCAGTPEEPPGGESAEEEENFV
# [19] = biological target: Dickkopf-related protein 1 (Homo sapiens) (UniProt O94907); assay: DKK1 binders on small-molecule microarrays, primary screen, biochemical, small-molecule microarray, 635 nm fluorescence scan (AID 1106); conditions: DKK1 binding, higher = more signal;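 further: score merges emission near 667 nm with signal to noise over three replicate slides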
# Sequence of Dickkopf-related protein 1 (Homo sapiens) (O94907 whole entry, looked up): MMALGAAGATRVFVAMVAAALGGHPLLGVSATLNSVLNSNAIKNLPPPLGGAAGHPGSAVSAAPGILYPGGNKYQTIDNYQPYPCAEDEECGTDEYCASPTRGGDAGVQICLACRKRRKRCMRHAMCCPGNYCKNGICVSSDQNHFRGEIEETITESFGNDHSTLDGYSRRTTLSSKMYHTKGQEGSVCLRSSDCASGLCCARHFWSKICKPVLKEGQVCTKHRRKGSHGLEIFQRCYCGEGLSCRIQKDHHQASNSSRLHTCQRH
# [20] = tested on: Inhibin beta A chain (activin A); assay: INHBA (activin A) binders on microarrays, primary screen, biochemical, small-molecule microarray, 635 nm fluorescence scan (AID 1107); conditions: small-molecule microarray binding, higher = more signal;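 further: mouse activin A protein probed at 4.33 µg/mL on printed slides; score merges bound-protein fluorescence near 667 nm with spot signal-to-noise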
SMILES,composite z-score [1],z-score [2],z-score [3],z-score [4],composite z-score [5],z-score [6],composite z-score [7],composite z-score [8],composite z-score [9],composite z-score [10],composite z-score [11],composite z-score [12],composite z-score [13],z-score [14],composite z-score [15],composite z-score [16],composite z-score [17],composite z-score [18],composite z-score [19],composite z-score [20]
COC(=O)CC=C[C@@H](C)[C@@H](CO)NS(=O)(=O)c1ccc(C)cc1,-0.0055 and 0.604,0.102 (inactive) and 0.479 (inactive),-0.178 (inactive) and -0.491 (inactive),0.218 (inactive) and -0.249 (inactive),0.0736 and 1.26,-0.0928 (inactive) and 0.0226 (inactive),-0.37 and -0.0533,0.598 and 0.856,-0.15 and 0.745,-0.118 and 0.0192,0.266 and 0.348,-0.393 and -0.371,-0.591 and -0.895,0.538 (inactive) and -0.445 (inactive),0.394 and 0.774,0.635 and 0.827,0.667 and 0.395,0.505 and 1.3,0.998 and 0.71,0.0232 and -0.0806
COC(=O)C1=C(C)N(Cc2ccccc2)[C@]23O[C@](C(=O)OC)(C(=O)N2[C@@H]1c1ccccc1)[C@@H](c1ccccc1)[C@@H]3C(=O)c1ccccc1,0.618 and 0.917,-1.15 (inactive) and -0.583 (inactive),-3.18 (inactive) and -1.19 (inactive),-1.82 (inactive) and -0.776 (inactive),0.869 and 0.031,-0.0517 (inactive) and 0.951 (inactive),-0.185 and 0.0062,0.115 and 0.974,0.58 and 0.216,0.0557 and -0.0428,-0.104 and 0.177,0.107 and 0.263,-0.0791 and -0.347,-1.55 (inactive) and -0.5 (inactive),0.0494 and 0.417,0.338 and -0.145,0.0596 and 0.511,0.208 and 0.524,0.217 and 0.967,-0.431 and 1.21
CC(C)[Si]1(C(C)C)OCc2cc(C3CC3)nc(CCc3ccccc3)c21,-0.834 and 0.139,0.289 (inactive) and 0.35 (inactive),-1.32 (inactive) and 0.134 (inactive),0.725 (inactive) and 0.474 (inactive),-0.597 and 0.259,-0.102 (inactive) and -1.01 (inactive),-0.22 and -0.0956,-0.27 and 0.258,-0.149 and 0.351,-0.109 and -0.0147,-0.534 and -0.371,0.0295 and -0.146,0.221 and -0.262,-0.383 (inactive) and 0.693 (inactive),-0.348 and 0.0251,-0.897 and 0.178,0.105 and 0.15,-0.238 and 0.195,-0.293 and 0.135,0.768 and 0.242
CCOC(=O)[C@@H]1CC2O[C@]23C[C@@H]1C(=O)N1CCC[C@@H]1[C@H]3O[Si](C)(C)C(C)(C)C (stereo not given in full),-1.64 and -0.147,-0.418 (inactive) and -1.22 (inactive),-1.05 (inactive) and -0.791 (inactive),-0.435 (inactive) and -0.321 (inactive),-1.04 and 0.179,-0.458 (inactive) and -0.86 (inactive),-0.357 and -0.0163,-0.355 and 0.12,-0.868 and -0.199,-0.12 and -0.0314,-0.494 and -0.107,-0.557 and -0.234,-0.645 and -0.63,0.559 (inactive) and 0.577 (inactive),-0.438 and 0.433,-0.755 and 0.491,-0.133 and -0.303,-0.937 and 0.184,0.389 and 0.364,0.456 and 0.999
